Assay in all cases: NCI-60 one-dose screen, 48 h (100 = growth as untreated, 0 = no growth, -100 = all killed)
One test deals with HCT-15 colon. The settings on record: 10 µM.
The subject of a further test is HT29 colon. The settings on record: 10 µM.
For the next test, the system named is SNB-75 CNS. Particulars: 10 µM.
Another test relates to SNB-19 CNS. Particulars: 10 µM.
The next test concerns U251 CNS. The settings on record: 10 µM.
The next test has as its system PC-3 prostate. The settings on record: 10 µM.
Another test deals with SK-MEL-5 melanoma. Particulars: 10 µM.
A further test deals with LOX IMVI melanoma. Particulars: 10 µM.
The subject of the next test is SK-MEL-28 melanoma. The settings on record: 10 µM.
A further test concerns UACC-62 melanoma. Particulars: 10 µM unless noted.

About 83,000 compounds went through this panel and 20% of them were active in at least one assay; those are over-represented in the sample as a whole.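 How to read the values: 0–100, growth inhibition (40 = 60% inhibited); 0, no net growth; -100 to 0, cell death (-40 = 40% of starting cells died; -100 = all dead).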 Values without a mark were called inactive. The source made the active and inactive calls. Rule for the calls: active = growth percent below 10; inactive = the rest.

For the compound `O=[N+]([O-])c1ccc(N=Nc2ccc(O)c3ccccc23)cc1`, the growth with HCT-15 colon is 41.2%; with HT29 colon it was 79.1%; with SNB-75 CNS, 68.8%; with SNB-19 CNS it was 39.8%; in the test with U251 CNS, 15.4%; with PC-3 prostate it was 14.9%. Besides, the growth was 28.7% in the test on SK-MEL-5 melanoma, 18.4% with LOX IMVI melanoma and 69% in the test on SK-MEL-28 melanoma.

Take `C=CCc1cc(C(C)=O)cc(OC)c1O`: the growth in the test on HCT-15 colon was 119%; in the test with HT29 colon, 108%; with SNB-75 CNS, 89.2%; in the test with SNB-19 CNS, 105%; in the test on U251 CNS, 103%; in the test with PC-3 prostate, 106%. For the same compound, the growth with UACC-62 melanoma is 97.8%; in the test on LOX IMVI melanoma, 100%; in the test with SK-MEL-28 melanoma it was 110%.

In the case of `COc1ccc(/C(C#N)=C2C=C/C(=N/O)c3ccccc3\2)cc1`, the growth in the test on HCT-15 colon is 7.28% (active); with HT29 colon it was -13.3% (active); with SNB-75 CNS, 23.4%; in the test on SNB-19 CNS, 61.7%; with PC-3 prostate it was 12.8%; with SK-MEL-5 melanoma, -28.9% (active). The growth was 6.75% (active) with UACC-62 melanoma, 9.34% (active) with LOX IMVI melanoma and 46.5% with SK-MEL-28 melanoma.

For the compound `CCOC(=O)/C(C#N)=C/c1cccc(C)c1`, the growth with HCT-15 colon is 108%; in the test on HT29 colon, 99%; in the test with SNB-75 CNS it was 80.8%; with SNB-19 CNS, 94.8%; in the test with U251 CNS, 98.2%; in the test with SK-MEL-5 melanoma, 101%. In addition, the growth with UACC-62 melanoma was 92%; in the test on LOX IMVI melanoma, 94.8%; in the test on SK-MEL-28 melanoma it was 109%.

`CCOC(=O)C/C(C)=N\O`: the growth is 103% in the test with HCT-15 colon; 98.9% in the test with HT29 colon; 118% with SNB-75 CNS; 99.2% in the test on SNB-19 CNS; 96.8% with PC-3 prostate; 100% in the test on SK-MEL-5 melanoma. The growth in the test with UACC-62 melanoma was 107%; in the test on LOX IMVI melanoma, 100%; with SK-MEL-28 melanoma, 121%.

For `CC(=O)Nc1cccc(Cl)c1C`, the growth in the test with HCT-15 colon was 106%; in the test on HT29 colon, 97.1%; in the test with SNB-75 CNS, 87.1%; with SNB-19 CNS, 107%; in the test with U251 CNS, 88.9%; in the test with SK-MEL-5 melanoma, 102%. Further, the growth in the test with LOX IMVI melanoma is 96.8%; in the test with SK-MEL-28 melanoma, 107%.

Consider `NCC(=O)CCC(=O)O`, for which the growth in the test with HCT-15 colon is 106%; in the test on HT29 colon it was 104%; with SNB-75 CNS it was 104%; with SNB-19 CNS, 113%; with U251 CNS, 96.7%; in the test on PC-3 prostate it was 100%. Also, the growth was 114% in the test on UACC-62 melanoma, 99.6% in the test on LOX IMVI melanoma and 103% in the test on SK-MEL-28 melanoma.

Regarding `Cc1ccc(C(=O)NC2c3ccccc3Oc3ccccc32)cc1`, the growth was 39.6% in the test on HCT-15 colon; 23.4% with HT29 colon; 34.9% with SNB-75 CNS; 49% in the test with SNB-19 CNS; 56.5% in the test with U251 CNS; 53.4% in the test on PC-3 prostate. Besides, the growth in the test on SK-MEL-5 melanoma is 62.7%; with LOX IMVI melanoma, 45%; in the test on SK-MEL-28 melanoma it was 61.4%.

Take `CN(C)c1ccc2oc(=O)c3ccccc3c2c1`: the growth in the test with HCT-15 colon was 101%; in the test with HT29 colon it was 86.7%; in the test on SNB-75 CNS, 57.1%; with SNB-19 CNS, 81.3%; in the test on U251 CNS, 94.3%; with SK-MEL-5 melanoma, 94.9%. Further, the growth was 68.8% with UACC-62 melanoma, 88.8% with LOX IMVI melanoma and 113% in the test with SK-MEL-28 melanoma.

With `Oc1ccc(O)cc1`, the growth was 101% in the test on HCT-15 colon; 97.7% in the test with HT29 colon; 102% in the test on SNB-75 CNS; 115% with SNB-19 CNS; 99.1% in the test with U251 CNS; 89.2% in the test with PC-3 prostate. Moreover, the growth is 103% with UACC-62 melanoma, 92.6% with LOX IMVI melanoma and 112% in the test on SK-MEL-28 melanoma.

As to `COc1cc(CCN=Cc2ccccc2O)c([N+](=O)[O-])cc1OC`, the growth with HCT-15 colon is 92.3%; in the test with HT29 colon, 101%; in the test with SNB-75 CNS, 96.6%; in the test with SNB-19 CNS, 99.3%; in the test with PC-3 prostate, 98.9%; in the test on SK-MEL-5 melanoma, 101%. Besides, the growth with UACC-62 melanoma was 109%; in the test with LOX IMVI melanoma, 99.4%; in the test on SK-MEL-28 melanoma, 113%.

Turning to `COc1cccc(COC(=O)Nc2ccccc2)c1OC`, the growth is 85.4% in the test on HCT-15 colon; 105% with HT29 colon; 84.1% with SNB-75 CNS; 101% in the test with SNB-19 CNS; 83.9% in the test on PC-3 prostate; 98.2% with SK-MEL-5 melanoma. For the same compound, the values for the growth in the test on UACC-62 melanoma, with LOX IMVI melanoma and in the test on SK-MEL-28 melanoma were 94.4%, 103% and 102%, respectively.

Consider `O=c1cc(-c2ccccc2)[nH]c(=S)[nH]1`, for which the growth with HCT-15 colon is 107%; in the test with HT29 colon, 101%; in the test on SNB-75 CNS, 96.9%; with SNB-19 CNS, 104%; in the test with PC-3 prostate, 91%; in the test with SK-MEL-5 melanoma, 104%. The growth with UACC-62 melanoma is 106%; with LOX IMVI melanoma, 98.3%; with SK-MEL-28 melanoma, 103%.

As to `Cc1cc(C)cc(NCCC#N)c1`, the growth in the test with HCT-15 colon was 106%; in the test on HT29 colon, 105%; in the test on SNB-75 CNS, 94.6%; with SNB-19 CNS, 96.5%; in the test with U251 CNS, 105%; in the test on SK-MEL-5 melanoma, 107%. The figures for the growth with UACC-62 melanoma, with LOX IMVI melanoma and in the test on SK-MEL-28 melanoma were 105%, 105% and 108%, respectively.

As for `O=C(Cc1ccc(OCc2ccccc2)cc1)NCc1ccc2c(c1)OCO2`, the growth is 48.9% in the test on HCT-15 colon; 27.4% in the test on HT29 colon; 91.8% in the test with SNB-75 CNS; 85.7% in the test on SNB-19 CNS; 64.6% in the test on PC-3 prostate; 95.8% in the test with SK-MEL-5 melanoma. Also, the growth in the test with UACC-62 melanoma is 61.8%; in the test on LOX IMVI melanoma, 50%; with SK-MEL-28 melanoma, 74.7%.

On to `CCCNC(=O)c1ccc(S(N)(=O)=O)cc1`, for which the growth with HCT-15 colon was 110%; in the test on HT29 colon, 93.1%; with SNB-75 CNS it was 72.6%; in the test on SNB-19 CNS it was 107%; with U251 CNS, 103%; in the test on SK-MEL-5 melanoma it was 101%. The results for the growth in the test with UACC-62 melanoma, in the test on LOX IMVI melanoma and with SK-MEL-28 melanoma were 109%, 98.9% and 97.8%, respectively.

The values above are taken from PubChem BioAssay (NCI).
